Tests used:
Assay in all cases: DAPPL (digital affinity profiling via proximity ligation, sequencing); 10 mM Tris-HCl pH 7.5, 50 mM NaCl, 1 mM DTT, 4% glycerol, room temperature, 30 min; GST-TFs on glutathione beads, 16-mer random dsDNA library, 0.1% formaldehyde crosslink after washing; high values mean tight binding
FEV = target: T1, FEV (Homo sapiens, UniProt Q99581 1-238); settings: protein: recombinant; tags: N-terminal GST; dsDNA, one strand shown
T1 sequence: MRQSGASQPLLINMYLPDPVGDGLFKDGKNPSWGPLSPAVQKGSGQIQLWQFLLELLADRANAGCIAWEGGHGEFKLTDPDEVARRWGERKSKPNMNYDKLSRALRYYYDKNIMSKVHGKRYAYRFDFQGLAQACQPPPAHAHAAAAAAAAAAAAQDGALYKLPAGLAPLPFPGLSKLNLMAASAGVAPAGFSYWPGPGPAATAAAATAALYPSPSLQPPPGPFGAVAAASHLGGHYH
Method in brief: (§1)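 Human transcription factors fused to GST were expressed in yeast, captured on glutathione beads, given DNA barcodes and pooled with a GST-only negative control. Pools were incubated with 200 nmole of a 16-mer random double-stranded DNA library in Tris/NaCl/DTT/glycerol buffer at room temperature for 30 min. They were then washed, crosslinked with 0.1% formaldehyde, proximity-ligated (BsaI/T4 ligase, 1 h, 37 °C), PCR-amplified and sequenced on an Illumina NextSeq500. Binding signal is each 6-mer's read frequency for a factor divided by its frequency for the GST control.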

ETV5 = ETV5 (Homo sapiens, UniProt P41161 1-510); settings: protein: recombinant; tags: N-terminal GST; dsDNA, one strand shown
Chain of ETV5 (P41161 whole entry): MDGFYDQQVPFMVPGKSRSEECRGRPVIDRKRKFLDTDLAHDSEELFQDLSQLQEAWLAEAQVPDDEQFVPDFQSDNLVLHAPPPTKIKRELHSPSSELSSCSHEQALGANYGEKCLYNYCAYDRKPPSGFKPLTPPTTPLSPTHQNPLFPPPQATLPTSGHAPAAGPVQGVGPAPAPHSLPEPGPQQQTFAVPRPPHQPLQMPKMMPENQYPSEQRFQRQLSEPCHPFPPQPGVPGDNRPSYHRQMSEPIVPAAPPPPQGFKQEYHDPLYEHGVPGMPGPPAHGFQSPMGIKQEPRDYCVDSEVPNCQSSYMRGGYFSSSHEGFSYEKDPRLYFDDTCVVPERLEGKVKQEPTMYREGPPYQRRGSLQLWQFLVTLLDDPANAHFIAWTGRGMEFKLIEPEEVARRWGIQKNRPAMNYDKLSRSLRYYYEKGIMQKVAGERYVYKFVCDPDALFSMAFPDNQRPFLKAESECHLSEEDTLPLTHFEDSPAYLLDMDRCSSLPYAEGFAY
Method in brief: as §1

HSF1 = HSF1 (Homo sapiens, UniProt Q00613 1-529); settings: protein: recombinant; tags: N-terminal GST; chain copies: 3; dsDNA, one strand shown
Chain of HSF1 (Q00613 whole entry): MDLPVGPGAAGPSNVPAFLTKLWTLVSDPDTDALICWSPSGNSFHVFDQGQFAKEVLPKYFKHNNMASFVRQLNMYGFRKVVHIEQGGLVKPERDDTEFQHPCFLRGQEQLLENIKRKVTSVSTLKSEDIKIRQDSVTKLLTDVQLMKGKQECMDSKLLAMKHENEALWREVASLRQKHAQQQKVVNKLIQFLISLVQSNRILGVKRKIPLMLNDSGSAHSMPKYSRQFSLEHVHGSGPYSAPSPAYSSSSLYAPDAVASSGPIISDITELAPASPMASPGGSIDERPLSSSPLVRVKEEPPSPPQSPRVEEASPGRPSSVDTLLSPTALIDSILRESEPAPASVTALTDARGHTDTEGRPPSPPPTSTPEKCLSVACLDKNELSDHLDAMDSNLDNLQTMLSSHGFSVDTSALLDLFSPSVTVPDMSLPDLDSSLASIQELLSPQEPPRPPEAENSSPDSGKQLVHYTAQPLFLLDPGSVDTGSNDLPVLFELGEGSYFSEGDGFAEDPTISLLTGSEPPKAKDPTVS
Method in brief: as §1

SPIC = target: T2, SPIC (Homo sapiens, UniProt Q8N5J4 1-248); settings: protein: recombinant; tags: N-terminal GST; dsDNA, one strand shown
T2 sequence: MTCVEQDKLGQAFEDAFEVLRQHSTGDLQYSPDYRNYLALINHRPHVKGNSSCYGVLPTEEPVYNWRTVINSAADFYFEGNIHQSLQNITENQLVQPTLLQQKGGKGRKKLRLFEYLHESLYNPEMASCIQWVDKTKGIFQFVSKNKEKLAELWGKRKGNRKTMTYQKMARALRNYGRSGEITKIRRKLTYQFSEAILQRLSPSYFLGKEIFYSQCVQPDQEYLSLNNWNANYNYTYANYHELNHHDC
Method in brief: as §1

ELF4 = ELF4 (Homo sapiens, UniProt Q99607 1-663); settings: protein: recombinant; tags: N-terminal GST; dsDNA, one strand shown
Chain of ELF4 (Q99607 whole entry): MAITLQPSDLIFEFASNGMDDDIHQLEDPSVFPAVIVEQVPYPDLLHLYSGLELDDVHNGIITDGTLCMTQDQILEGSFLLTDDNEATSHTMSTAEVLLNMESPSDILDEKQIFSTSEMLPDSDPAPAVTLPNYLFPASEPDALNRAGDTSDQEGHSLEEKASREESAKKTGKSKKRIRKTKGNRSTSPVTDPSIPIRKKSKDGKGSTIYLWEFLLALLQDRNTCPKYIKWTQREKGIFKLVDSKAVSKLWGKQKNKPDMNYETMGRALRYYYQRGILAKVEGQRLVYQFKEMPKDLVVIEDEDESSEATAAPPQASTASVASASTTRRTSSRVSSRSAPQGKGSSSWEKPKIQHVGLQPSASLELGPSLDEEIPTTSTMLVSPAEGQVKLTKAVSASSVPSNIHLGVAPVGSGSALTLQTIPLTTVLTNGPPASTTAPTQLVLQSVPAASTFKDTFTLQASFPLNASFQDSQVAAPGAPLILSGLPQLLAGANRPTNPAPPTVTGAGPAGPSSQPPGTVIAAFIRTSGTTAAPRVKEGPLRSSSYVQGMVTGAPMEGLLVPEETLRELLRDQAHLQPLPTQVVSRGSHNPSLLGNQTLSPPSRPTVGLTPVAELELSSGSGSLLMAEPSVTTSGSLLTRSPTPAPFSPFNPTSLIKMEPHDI
Method in brief: as §1

ELK4 = target: T3, ELK4 (Homo sapiens, UniProt P28324-2 1-405); settings: protein: recombinant; tags: N-terminal GST; dsDNA, one strand shown
T3 sequence: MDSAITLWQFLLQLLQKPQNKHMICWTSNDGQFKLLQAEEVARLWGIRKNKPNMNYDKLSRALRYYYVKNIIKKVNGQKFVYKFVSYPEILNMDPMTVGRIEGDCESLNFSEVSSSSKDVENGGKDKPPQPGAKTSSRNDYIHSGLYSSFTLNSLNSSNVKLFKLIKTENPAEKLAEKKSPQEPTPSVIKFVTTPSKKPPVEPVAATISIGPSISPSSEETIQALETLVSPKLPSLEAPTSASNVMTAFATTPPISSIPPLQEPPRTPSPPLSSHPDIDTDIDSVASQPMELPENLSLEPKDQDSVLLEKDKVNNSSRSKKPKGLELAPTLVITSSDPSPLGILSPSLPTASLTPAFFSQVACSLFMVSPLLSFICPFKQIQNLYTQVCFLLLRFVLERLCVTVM
Method in brief: as §1

ETV2 = target: T4, ETV2 (Homo sapiens, UniProt O00321 1-342); settings: protein: recombinant; tags: N-terminal GST; dsDNA, one strand shown
T4 sequence: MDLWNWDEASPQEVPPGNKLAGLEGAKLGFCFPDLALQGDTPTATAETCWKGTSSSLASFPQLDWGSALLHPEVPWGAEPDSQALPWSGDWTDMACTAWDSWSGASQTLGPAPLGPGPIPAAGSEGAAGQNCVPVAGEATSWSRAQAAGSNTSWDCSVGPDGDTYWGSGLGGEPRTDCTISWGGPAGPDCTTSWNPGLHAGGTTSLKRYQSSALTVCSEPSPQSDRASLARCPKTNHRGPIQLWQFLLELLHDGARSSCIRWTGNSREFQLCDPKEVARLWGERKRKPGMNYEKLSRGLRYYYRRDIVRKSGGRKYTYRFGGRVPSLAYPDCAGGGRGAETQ
Method in brief: as §1

ELF3 = target: T5, ELF3 (Homo sapiens, UniProt P78545 1-371); settings: protein: recombinant; tags: N-terminal GST; dsDNA, one strand shown
T5 sequence: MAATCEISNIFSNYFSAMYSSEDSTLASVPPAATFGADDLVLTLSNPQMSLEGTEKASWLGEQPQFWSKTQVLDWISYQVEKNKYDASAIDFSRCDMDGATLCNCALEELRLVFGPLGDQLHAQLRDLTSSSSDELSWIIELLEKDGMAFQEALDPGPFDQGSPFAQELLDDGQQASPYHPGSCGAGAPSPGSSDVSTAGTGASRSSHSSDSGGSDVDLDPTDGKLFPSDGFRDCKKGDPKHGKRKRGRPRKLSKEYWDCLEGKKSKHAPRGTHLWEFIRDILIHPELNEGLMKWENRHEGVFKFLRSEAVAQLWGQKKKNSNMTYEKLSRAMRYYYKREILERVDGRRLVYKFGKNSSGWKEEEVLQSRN
Method in brief: as §1

CRX = CRX (Homo sapiens, UniProt O43186 1-299); settings: protein: recombinant; tags: N-terminal GST; dsDNA, one strand shown
Chain of CRX (O43186 whole entry): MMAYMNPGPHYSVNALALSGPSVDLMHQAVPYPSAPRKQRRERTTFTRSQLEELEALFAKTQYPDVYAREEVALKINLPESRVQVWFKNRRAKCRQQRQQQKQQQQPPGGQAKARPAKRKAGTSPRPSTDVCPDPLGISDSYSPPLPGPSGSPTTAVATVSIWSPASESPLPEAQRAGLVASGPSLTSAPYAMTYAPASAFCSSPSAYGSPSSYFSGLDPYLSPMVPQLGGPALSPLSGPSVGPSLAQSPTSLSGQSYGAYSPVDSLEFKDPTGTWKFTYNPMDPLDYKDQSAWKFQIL
Method in brief: as §1

ETV1 = ETV1 (Homo sapiens, UniProt P50549 1-477); settings: protein: recombinant; tags: N-terminal GST; dsDNA, one strand shown
Chain of ETV1 (P50549 whole entry): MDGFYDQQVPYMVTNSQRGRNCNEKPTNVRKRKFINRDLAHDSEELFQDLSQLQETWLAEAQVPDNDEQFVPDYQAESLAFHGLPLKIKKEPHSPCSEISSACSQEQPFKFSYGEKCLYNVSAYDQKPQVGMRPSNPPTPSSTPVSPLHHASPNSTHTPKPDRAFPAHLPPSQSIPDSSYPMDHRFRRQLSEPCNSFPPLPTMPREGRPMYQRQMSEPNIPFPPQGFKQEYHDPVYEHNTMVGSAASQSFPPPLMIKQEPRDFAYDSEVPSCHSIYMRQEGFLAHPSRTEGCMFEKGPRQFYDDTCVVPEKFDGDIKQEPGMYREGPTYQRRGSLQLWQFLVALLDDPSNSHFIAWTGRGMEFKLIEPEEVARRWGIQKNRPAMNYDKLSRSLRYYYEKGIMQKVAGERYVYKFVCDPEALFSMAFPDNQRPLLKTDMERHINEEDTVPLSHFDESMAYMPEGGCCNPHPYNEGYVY
Method in brief: as §1

CTTTGC
binding signal (FEV): 1.19 fold enrichment (6-mer frequency, TF over GST control) | binding signal (ETV5): 1.32 fold enrichment (6-mer frequency, TF over GST control) | binding signal (HSF1): 1.25 fold enrichment (6-mer frequency, TF over GST control) | binding signal (SPIC): 1.45 fold enrichment (6-mer frequency, TF over GST control) | binding signal (ELF4): 1.36 fold enrichment (6-mer frequency, TF over GST control) | binding signal (ELK4): 1.32 fold enrichment (6-mer frequency, TF over GST control) | binding signal (ETV2): 1.4 fold enrichment (6-mer frequency, TF over GST control) | binding signal (ELF3): 1.46 fold enrichment (6-mer frequency, TF over GST control) | binding signal (CRX): 1.33 fold enrichment (6-mer frequency, TF over GST control) | binding signal (ETV1): 1.35 fold enrichment (6-mer frequency, TF over GST control)

Reference: publication PMC7862700, “An all-to-all approach to the identification of sequence-specific readers for epigenetic DNA modifications on cytosine”
